Growth data for seven molecules are collected here from PubChem BioAssay (NCI).

This is part of a sample that, as a whole, favours compounds with a hit. Of some 83,000 tested, about 20% had one in any assay.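 Plates (96-well) were seeded with cells, treated with compound at one concentration, and incubated for 48 hours before percent growth was determined.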 Values without a mark were called inactive. Active and inactive are the calls of the source. How the source made its calls: active means growth percent below 10; inactive means the rest.

Experiment in all cases: NCI-60 one-dose screen, 48 h (100 = growth as untreated, 0 = no growth, -100 = all killed)
For one assay, the system named is SK-MEL-2 melanoma. The following applies: 10 µM unless noted.
A further assay relates to EKVX NSCLC. The following applies: 10 µM unless noted.
The test system of a further assay is SN12C renal. The note with it: 10 µM unless noted.
Another assay relates to UO-31 renal. The note with it: 10 µM unless noted.
The next assay deals with TK-10 renal. The note with it: 10 µM unless noted.
A further assay has as its system ACHN renal. The following applies: 10 µM unless noted.
For a further assay, the system named is CAKI-1 renal. The note with it: 10 µM unless noted.
A further assay concerns A498 renal. The note with it: 10 µM unless noted.
The test system of another assay is CCRF-CEM leukemia. The note with it: 10 µM unless noted.
The test system of another assay is MOLT-4 leukemia. The note with it: 10 µM unless noted.
The subject of a further assay is SR leukemia. The following applies: 10 µM unless noted.
In another assay the test system is RPMI-8226 leukemia. The note with it: 10 µM unless noted.
For a further assay, the system named is OVCAR-8 ovarian. The following applies: 10 µM unless noted.
The next assay relates to OVCAR-5 ovarian. The following applies: 10 µM unless noted.
A further assay has as its system OVCAR-4 ovarian. The note with it: 10 µM.
The test system of the next assay is IGROV1 ovarian. The following applies: 10 µM unless noted.
A further assay has as its system OVCAR-3 ovarian. The following applies: 10 µM unless noted.
Another assay deals with HS 578T breast. The following applies: 10 µM unless noted.
A further assay concerns NCI/ADR-RES ovarian. The note with it: 10 µM unless noted.

Turning to `Cc1ccc(NC(=O)N[C@@H](Cc2cc(F)cc(F)c2)C(=O)N[C@@H]2C(=O)N3CCC[C@H]3C(=O)N3CCOC[C@H]3C(=O)N[C@@H](C)C(=O)N3C[C@H](C)C[C@H]3C(=O)O[C@H]2C)cc1`, the growth in the assay on SK-MEL-2 melanoma was 40.7%; in the assay on EKVX NSCLC, 30.6%; in the assay with SN12C renal, 18.4%; in the assay on UO-31 renal it was 28.4%; in the assay with TK-10 renal, 60.7%; in the assay with ACHN renal it was 29.7%. The growth in the assay on CAKI-1 renal was 16.5%; in the assay with A498 renal, -3.1% (active); with CCRF-CEM leukemia it was 58.3%; with MOLT-4 leukemia, 41%; in the assay on SR leukemia, 32%; in the assay on RPMI-8226 leukemia, 23%. Besides, the growth was 19.8% with OVCAR-8 ovarian; 38% in the assay with OVCAR-5 ovarian; 12.8% with OVCAR-4 ovarian; 47.2% in the assay on IGROV1 ovarian; 18.9% with OVCAR-3 ovarian; 41.9% in the assay on HS 578T breast. Further, in the assay with NCI/ADR-RES ovarian, the growth was 91.5%.

Take `N=C(N)c1ccc(-c2ccc(-c3ccc(-c4cccs4)s3)s2)cc1F`: the growth is 114% in the assay on SK-MEL-2 melanoma; 98.8% in the assay on EKVX NSCLC; 92.7% in the assay with SN12C renal; 76.5% in the assay with UO-31 renal; 122% in the assay with TK-10 renal; 101% in the assay on ACHN renal. Moreover, the growth in the assay with CAKI-1 renal was 93.6%; in the assay on A498 renal it was 0.519% (active); with CCRF-CEM leukemia, 26.8%; with MOLT-4 leukemia, 91%; in the assay with SR leukemia, 18.6%; in the assay on RPMI-8226 leukemia, 49.4%. In addition, the growth in the assay with OVCAR-8 ovarian is 102%; in the assay on OVCAR-5 ovarian, 75.8%; in the assay on OVCAR-4 ovarian, 90.5%; in the assay on IGROV1 ovarian, 93.5%; in the assay on OVCAR-3 ovarian, 91.4%; with HS 578T breast, 101%. In addition, the growth in the assay with NCI/ADR-RES ovarian is 102%.

Turning to `Cc1cccc(C[C@H](NC(=O)Nc2ccc(Cl)cc2F)C(=O)N[C@@H]2C(=O)N3C[C@H](O)C[C@H]3C(=O)N3CCN(C)C[C@H]3C(=O)N[C@@H](C)C(=O)N3C[C@H](C)C[C@H]3C(=O)O[C@H]2C)c1`, the growth in the assay with SK-MEL-2 melanoma was 34.4%; in the assay with EKVX NSCLC it was 71.4%; with SN12C renal, 20.5%; with UO-31 renal, 83.6%; in the assay with TK-10 renal it was 81.4%; in the assay on ACHN renal, 102%. For the same molecule, the growth in the assay with CAKI-1 renal was 59.1%; in the assay with A498 renal, 23.7%; with CCRF-CEM leukemia, 57.2%; in the assay on MOLT-4 leukemia, 43.4%; with SR leukemia, 45%; in the assay on RPMI-8226 leukemia, 22.6%. Moreover, the growth in the assay with OVCAR-8 ovarian is 26.9%; with OVCAR-5 ovarian, 38.8%; in the assay with OVCAR-4 ovarian, 15.4%; in the assay on IGROV1 ovarian, 50.7%; in the assay on OVCAR-3 ovarian it was 17.2%; with HS 578T breast it was 43%. For the same molecule, the growth in the assay with NCI/ADR-RES ovarian was 107%.

On to `c1ccc(-c2nc(N3CCCNCC3)c3nc(-c4ccccc4)oc3n2)cc1`, for which the growth in the assay on SK-MEL-2 melanoma is 102%; in the assay on EKVX NSCLC, 62.8%; in the assay on SN12C renal it was -22.5% (active); in the assay with UO-31 renal, 51.1%; with TK-10 renal it was -47.3% (active); in the assay with ACHN renal it was -53.5% (active). Moreover, the growth in the assay with CAKI-1 renal is 40.1%; with A498 renal, 69.9%; in the assay on CCRF-CEM leukemia, 12.7%; with MOLT-4 leukemia, 0.525% (active); with SR leukemia, 0.248% (active); in the assay on RPMI-8226 leukemia, -15.7% (active). The growth in the assay with OVCAR-8 ovarian is 59.5%; in the assay on OVCAR-5 ovarian, 87.9%; in the assay on OVCAR-4 ovarian, 76.3%; in the assay on IGROV1 ovarian, -56% (active); with OVCAR-3 ovarian, -69.8% (active); in the assay with HS 578T breast it was 83.6%. The growth in the assay on NCI/ADR-RES ovarian was -11.8% (active).

On to `CCOC(=O)c1nn(C2CCCCO2)c2ccc(NC(=O)CN3CCCC3)cc12` (stereo not drawn), for which the growth was 107% in the assay on SK-MEL-2 melanoma; 95.8% in the assay with EKVX NSCLC; 98.9% in the assay with SN12C renal; 84.4% in the assay on UO-31 renal; 103% in the assay with TK-10 renal; 101% with ACHN renal. The growth is 91.5% with CAKI-1 renal; 78.9% in the assay with A498 renal; 108% in the assay with CCRF-CEM leukemia; 99.3% in the assay with MOLT-4 leukemia; 103% in the assay on SR leukemia; 105% in the assay with RPMI-8226 leukemia. For the same molecule, the growth was 101% in the assay with OVCAR-8 ovarian; 99.1% in the assay with OVCAR-5 ovarian; 99.4% with OVCAR-4 ovarian; 102% in the assay with IGROV1 ovarian; 109% with OVCAR-3 ovarian; 95.4% with HS 578T breast. The growth in the assay with NCI/ADR-RES ovarian is 103%.

On to `COc1ccc(C2CC(c3ccc4ccccc4c3)=NN2c2nc(O)c(C3=c4cc(OC)ccc4=NC3=O)s2)cc1` (stereo not drawn), for which the growth was -69.6% (active) in the assay on SK-MEL-2 melanoma; -67.3% (active) with EKVX NSCLC; -56% (active) in the assay with SN12C renal; -77.3% (active) in the assay on UO-31 renal; -71% (active) in the assay on TK-10 renal; -51.2% (active) in the assay with ACHN renal. In addition, the growth in the assay on CAKI-1 renal is -59.6% (active); in the assay on A498 renal, -83.2% (active); in the assay on CCRF-CEM leukemia it was 8.68% (active); in the assay on MOLT-4 leukemia it was -13.2% (active); in the assay on SR leukemia, -30.5% (active); in the assay with RPMI-8226 leukemia, 1.78% (active). The growth in the assay with OVCAR-8 ovarian was -34.6% (active); with OVCAR-5 ovarian, 0.651% (active); with OVCAR-4 ovarian, -45.8% (active); in the assay on IGROV1 ovarian, -18.5% (active); in the assay with OVCAR-3 ovarian, -55.5% (active); in the assay with HS 578T breast, -7.14% (active). Besides, the growth in the assay with NCI/ADR-RES ovarian was 57%.

For the molecule `CC[C@@H]1NC(=O)[C@@H]2CCCCN2C(=O)[C@@H]2CCCN2C(=O)[C@@H](NC(=O)[C@H](Cc2cc(F)cc(F)c2)NC(=O)Nc2ccc(C3CC3)cc2F)[C@H](C)OC(=O)[C@@H]2C[C@@H](C)CN2C1=O`, the growth with SK-MEL-2 melanoma is 9.64% (active); in the assay with EKVX NSCLC, 20.4%; with SN12C renal it was 12%; in the assay with UO-31 renal, 11.2%; in the assay on TK-10 renal it was 34%; with ACHN renal, 12.1%. Besides, the growth in the assay on CAKI-1 renal was 9.54% (active); in the assay on A498 renal, -5.62% (active); in the assay on CCRF-CEM leukemia it was 40.5%; with MOLT-4 leukemia it was 17%; with SR leukemia it was 15.1%; in the assay with RPMI-8226 leukemia, 12.8%. Also, the growth in the assay with OVCAR-8 ovarian was 13.2%; in the assay on OVCAR-5 ovarian, -1.92% (active); in the assay on OVCAR-4 ovarian it was 7.84% (active); in the assay with IGROV1 ovarian, 28.5%; in the assay with OVCAR-3 ovarian, 6.44% (active); in the assay on HS 578T breast, 20.6%. Moreover, the growth in the assay with NCI/ADR-RES ovarian is 14%.
